Test results as given in ChEMBL document CHEMBL1961873, “Compounds: GSK PKIS; Assays: Nanosyn kinase panel” (2012).

Columns and labels:
[1] = target: Calcium/calmodulin-dependent protein kinase type II subunit alpha (Homo sapiens) (UniProt Q9UQM7); conditions: at 1 µM;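 note: reported value is a mean percent inhibition of CAMK2A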
[2] = target: Calcium/calmodulin-dependent protein kinase type II subunit delta (Homo sapiens) (UniProt Q13557); conditions: at 0.1 µM
[3] = target: Calcium/calmodulin-dependent protein kinase type II subunit delta (Homo sapiens) (UniProt Q13557); conditions: at 1 µM
[4] = target: T1, Calcium/calmodulin-dependent protein kinase type IV (Homo sapiens) (UniProt Q16566); conditions: at 0.1 µM
T1 sequence (whole entry): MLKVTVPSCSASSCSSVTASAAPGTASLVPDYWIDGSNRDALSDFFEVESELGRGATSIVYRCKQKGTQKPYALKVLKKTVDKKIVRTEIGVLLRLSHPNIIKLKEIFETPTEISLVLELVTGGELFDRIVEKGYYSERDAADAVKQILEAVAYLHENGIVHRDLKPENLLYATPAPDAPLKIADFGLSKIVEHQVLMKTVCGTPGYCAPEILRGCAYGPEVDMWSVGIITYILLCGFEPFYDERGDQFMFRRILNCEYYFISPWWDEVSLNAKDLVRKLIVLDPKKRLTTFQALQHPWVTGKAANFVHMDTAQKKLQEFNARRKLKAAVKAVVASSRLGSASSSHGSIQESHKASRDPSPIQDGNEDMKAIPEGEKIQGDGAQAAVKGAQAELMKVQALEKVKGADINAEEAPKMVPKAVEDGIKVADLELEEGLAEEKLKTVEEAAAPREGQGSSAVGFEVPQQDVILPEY

[5] = target: T1, Calcium/calmodulin-dependent protein kinase type IV (Homo sapiens); conditions: at 1 µM
[6] = target: T2, Serine/threonine-protein kinase Chk1 (Homo sapiens) (UniProt O14757); conditions: at 0.1 µM
T2 sequence (whole entry): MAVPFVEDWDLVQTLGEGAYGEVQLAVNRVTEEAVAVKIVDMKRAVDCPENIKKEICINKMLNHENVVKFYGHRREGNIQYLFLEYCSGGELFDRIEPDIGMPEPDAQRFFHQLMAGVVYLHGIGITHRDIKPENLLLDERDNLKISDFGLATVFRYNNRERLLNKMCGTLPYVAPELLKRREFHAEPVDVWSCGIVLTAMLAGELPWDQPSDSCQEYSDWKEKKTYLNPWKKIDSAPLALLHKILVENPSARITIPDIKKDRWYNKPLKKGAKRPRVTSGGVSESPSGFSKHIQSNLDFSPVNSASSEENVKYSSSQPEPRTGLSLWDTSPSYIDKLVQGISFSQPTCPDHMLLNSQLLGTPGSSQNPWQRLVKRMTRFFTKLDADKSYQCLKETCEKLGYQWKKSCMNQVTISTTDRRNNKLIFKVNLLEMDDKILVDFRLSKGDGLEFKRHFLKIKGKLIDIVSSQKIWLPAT

[7] = target: T2, Serine/threonine-protein kinase Chk1 (Homo sapiens); conditions: at 1 µM
[8] = target: Serine/threonine-protein kinase Chk2 (Homo sapiens) (UniProt O96017); conditions: at 0.1 µM
[9] = target: Serine/threonine-protein kinase Chk2 (Homo sapiens) (UniProt O96017); conditions: at 1 µM
[10] = target: Death-associated protein kinase 1 (Homo sapiens) (UniProt P53355); conditions: at 0.1 µM
[11] = target: Death-associated protein kinase 1 (Homo sapiens) (UniProt P53355); conditions: at 1 µM
[12] = target: T3, Serine/threonine-protein kinase DCLK2 (Homo sapiens) (UniProt Q8N568); conditions: at 0.1 µM
T3 sequence (whole entry): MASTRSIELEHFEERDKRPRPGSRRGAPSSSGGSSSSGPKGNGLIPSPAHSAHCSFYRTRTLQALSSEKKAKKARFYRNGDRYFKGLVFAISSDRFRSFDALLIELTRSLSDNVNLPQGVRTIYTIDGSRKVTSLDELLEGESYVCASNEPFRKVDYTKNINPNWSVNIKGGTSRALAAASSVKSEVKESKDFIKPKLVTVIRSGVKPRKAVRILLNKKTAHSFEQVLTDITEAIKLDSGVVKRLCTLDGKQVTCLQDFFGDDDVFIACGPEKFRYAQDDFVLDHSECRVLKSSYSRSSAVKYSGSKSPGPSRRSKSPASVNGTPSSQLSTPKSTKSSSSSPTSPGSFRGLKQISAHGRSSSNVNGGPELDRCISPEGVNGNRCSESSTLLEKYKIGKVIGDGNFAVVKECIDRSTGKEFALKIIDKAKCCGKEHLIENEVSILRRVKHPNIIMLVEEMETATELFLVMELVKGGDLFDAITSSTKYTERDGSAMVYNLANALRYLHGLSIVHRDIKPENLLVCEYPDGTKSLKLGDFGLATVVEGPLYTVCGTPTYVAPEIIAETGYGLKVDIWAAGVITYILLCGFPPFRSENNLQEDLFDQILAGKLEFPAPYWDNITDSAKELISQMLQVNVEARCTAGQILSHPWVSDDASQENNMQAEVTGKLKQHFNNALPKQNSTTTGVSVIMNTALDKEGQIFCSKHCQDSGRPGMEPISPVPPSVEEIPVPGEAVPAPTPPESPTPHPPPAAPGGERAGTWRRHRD

[13] = target: T3, Serine/threonine-protein kinase DCLK2 (Homo sapiens); conditions: at 1 µM
[14] = target: MAP kinase-activated protein kinase 2 (Homo sapiens) (UniProt P49137); conditions: at 0.1 µM
[15] = target: MAP kinase-activated protein kinase 2 (Homo sapiens) (UniProt P49137); conditions: at 1 µM
[16] = target: MAP kinase-activated protein kinase 3 (Homo sapiens) (UniProt Q16644); conditions: at 0.1 µM
[17] = target: MAP kinase-activated protein kinase 3 (Homo sapiens) (UniProt Q16644); conditions: at 1 µM
[18] = target: Serine/threonine-protein kinase MARK1 (Homo sapiens) (UniProt Q9P0L2); conditions: at 0.1 µM
[19] = target: Serine/threonine-protein kinase MARK1 (Homo sapiens) (UniProt Q9P0L2); conditions: at 1 µM
[20] = target: MAP/microtubule affinity-regulating kinase 3 (Homo sapiens) (UniProt P27448); conditions: at 0.1 µM;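 note: mean percent inhibition of MARK3 kinase activity, measured within the GSK PKIS screening panel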
MAP/microtubule affinity-regulating kinase 3 (Homo sapiens), sequence (P27448 whole entry, looked up): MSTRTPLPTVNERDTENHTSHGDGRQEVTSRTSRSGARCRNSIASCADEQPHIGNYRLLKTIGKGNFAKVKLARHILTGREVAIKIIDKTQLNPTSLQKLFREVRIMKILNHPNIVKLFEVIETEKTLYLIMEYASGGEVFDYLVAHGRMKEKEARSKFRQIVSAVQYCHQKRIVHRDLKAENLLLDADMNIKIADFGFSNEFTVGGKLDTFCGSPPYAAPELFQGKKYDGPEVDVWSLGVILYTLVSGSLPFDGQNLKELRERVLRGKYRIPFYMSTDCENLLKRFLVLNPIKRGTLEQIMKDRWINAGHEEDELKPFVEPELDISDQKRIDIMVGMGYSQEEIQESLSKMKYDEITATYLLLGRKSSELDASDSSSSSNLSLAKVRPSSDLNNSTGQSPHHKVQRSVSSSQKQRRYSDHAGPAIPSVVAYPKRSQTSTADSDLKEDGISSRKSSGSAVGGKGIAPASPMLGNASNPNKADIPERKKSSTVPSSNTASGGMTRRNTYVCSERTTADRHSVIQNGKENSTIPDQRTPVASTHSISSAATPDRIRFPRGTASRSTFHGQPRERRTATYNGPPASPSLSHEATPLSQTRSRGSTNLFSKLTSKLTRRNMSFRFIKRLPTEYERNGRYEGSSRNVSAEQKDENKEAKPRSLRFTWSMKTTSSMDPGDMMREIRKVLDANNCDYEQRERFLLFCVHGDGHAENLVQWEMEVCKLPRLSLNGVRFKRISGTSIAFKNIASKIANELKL

Death-associated protein kinase 1 (Homo sapiens), sequence (P53355 whole entry, looked up): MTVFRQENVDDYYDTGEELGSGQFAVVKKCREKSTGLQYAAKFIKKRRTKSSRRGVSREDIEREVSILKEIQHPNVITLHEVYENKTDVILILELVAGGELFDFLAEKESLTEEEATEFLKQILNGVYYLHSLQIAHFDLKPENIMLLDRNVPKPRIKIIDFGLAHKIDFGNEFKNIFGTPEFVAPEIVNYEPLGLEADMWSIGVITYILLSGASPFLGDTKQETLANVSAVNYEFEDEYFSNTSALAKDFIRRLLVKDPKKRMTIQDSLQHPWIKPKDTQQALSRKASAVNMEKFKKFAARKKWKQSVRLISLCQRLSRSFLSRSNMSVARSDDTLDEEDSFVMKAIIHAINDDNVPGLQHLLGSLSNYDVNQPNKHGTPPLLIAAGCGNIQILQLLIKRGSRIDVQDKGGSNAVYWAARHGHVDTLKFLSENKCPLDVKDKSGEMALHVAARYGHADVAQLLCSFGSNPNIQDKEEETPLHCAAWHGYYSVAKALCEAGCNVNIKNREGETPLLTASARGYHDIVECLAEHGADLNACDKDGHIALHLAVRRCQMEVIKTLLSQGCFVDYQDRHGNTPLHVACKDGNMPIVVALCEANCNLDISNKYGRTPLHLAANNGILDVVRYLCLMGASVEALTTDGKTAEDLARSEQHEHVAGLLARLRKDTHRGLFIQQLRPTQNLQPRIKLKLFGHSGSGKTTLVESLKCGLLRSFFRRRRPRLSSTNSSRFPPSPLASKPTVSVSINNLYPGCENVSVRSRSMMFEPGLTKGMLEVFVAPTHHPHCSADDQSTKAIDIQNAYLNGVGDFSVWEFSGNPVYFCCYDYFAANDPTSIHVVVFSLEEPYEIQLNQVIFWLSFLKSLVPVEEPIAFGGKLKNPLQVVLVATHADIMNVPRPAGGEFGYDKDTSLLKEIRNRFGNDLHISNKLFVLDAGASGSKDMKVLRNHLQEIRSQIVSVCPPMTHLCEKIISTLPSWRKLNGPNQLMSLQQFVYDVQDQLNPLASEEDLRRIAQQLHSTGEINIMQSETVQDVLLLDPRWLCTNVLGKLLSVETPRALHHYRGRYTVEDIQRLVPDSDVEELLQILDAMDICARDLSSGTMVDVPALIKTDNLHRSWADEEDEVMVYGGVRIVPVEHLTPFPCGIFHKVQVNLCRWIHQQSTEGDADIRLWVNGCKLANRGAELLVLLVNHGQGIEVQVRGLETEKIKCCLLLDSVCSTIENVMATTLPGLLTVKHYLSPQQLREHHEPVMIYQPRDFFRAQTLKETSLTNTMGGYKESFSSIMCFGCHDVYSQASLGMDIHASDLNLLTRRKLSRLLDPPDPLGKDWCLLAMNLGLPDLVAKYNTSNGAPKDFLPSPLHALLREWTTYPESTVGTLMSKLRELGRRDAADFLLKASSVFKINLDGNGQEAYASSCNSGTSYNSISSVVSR
Serine/threonine-protein kinase Chk2 (Homo sapiens), sequence (O96017 whole entry): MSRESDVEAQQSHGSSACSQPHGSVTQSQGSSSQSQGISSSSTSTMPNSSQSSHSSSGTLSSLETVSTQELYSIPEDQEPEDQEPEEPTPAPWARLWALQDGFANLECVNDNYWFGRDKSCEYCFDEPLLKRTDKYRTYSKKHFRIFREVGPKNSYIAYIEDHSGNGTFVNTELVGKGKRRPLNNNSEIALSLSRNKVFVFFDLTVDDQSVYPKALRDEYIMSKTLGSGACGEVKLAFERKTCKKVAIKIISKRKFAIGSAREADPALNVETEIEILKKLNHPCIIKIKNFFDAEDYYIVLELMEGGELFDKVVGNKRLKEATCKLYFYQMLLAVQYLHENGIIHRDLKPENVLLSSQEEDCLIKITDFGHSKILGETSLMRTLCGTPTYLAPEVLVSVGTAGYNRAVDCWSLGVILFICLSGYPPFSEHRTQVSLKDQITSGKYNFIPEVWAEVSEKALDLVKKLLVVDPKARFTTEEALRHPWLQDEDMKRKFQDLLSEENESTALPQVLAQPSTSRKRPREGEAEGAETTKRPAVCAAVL
MAP kinase-activated protein kinase 3 (Homo sapiens), sequence (Q16644 whole entry, looked up): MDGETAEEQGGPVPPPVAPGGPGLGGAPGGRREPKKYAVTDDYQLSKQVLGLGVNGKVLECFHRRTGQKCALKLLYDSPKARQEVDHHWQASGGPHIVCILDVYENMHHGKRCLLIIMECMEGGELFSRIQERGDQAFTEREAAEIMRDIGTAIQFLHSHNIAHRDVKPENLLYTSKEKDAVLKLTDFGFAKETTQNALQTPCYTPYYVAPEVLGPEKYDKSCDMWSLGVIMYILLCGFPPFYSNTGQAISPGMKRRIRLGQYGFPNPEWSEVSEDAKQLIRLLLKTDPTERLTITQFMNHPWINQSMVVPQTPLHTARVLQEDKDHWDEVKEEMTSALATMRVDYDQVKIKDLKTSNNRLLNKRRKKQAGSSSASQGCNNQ
Serine/threonine-protein kinase MARK1 (Homo sapiens), sequence (Q9P0L2 whole entry, looked up): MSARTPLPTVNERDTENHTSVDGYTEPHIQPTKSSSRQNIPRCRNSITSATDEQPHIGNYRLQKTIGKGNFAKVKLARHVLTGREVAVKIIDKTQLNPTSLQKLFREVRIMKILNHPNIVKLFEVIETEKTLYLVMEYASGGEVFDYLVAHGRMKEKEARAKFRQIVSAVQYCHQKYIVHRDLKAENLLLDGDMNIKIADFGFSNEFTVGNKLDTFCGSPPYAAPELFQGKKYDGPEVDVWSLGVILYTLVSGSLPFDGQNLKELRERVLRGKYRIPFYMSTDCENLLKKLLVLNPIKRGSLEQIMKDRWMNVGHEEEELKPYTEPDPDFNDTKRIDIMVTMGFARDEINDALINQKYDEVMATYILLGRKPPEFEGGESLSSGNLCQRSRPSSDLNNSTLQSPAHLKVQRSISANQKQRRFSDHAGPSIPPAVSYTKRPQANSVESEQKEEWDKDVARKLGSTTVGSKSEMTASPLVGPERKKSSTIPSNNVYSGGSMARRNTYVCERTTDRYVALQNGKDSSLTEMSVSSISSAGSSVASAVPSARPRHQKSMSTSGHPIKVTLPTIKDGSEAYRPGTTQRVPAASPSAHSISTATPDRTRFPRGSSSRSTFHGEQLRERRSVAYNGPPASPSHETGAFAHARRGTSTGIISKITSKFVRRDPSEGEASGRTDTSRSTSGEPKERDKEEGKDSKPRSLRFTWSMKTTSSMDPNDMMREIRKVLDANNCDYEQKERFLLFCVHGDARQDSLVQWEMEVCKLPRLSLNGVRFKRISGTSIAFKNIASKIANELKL
Calcium/calmodulin-dependent protein kinase type II subunit delta (Homo sapiens), sequence (Q13557 whole entry): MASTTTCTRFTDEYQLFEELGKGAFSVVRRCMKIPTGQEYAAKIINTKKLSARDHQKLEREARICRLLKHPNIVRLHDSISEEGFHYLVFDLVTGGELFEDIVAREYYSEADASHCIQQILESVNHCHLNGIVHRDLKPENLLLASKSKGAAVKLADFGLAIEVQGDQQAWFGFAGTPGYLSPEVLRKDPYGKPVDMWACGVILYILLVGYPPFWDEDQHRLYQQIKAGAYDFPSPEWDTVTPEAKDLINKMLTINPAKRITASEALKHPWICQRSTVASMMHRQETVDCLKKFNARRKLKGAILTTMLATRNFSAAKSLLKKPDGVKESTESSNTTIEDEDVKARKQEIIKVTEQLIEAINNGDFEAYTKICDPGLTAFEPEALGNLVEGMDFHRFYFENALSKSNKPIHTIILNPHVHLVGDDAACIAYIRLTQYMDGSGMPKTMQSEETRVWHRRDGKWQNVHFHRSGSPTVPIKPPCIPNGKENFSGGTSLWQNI
MAP kinase-activated protein kinase 2 (Homo sapiens), sequence (P49137 whole entry, looked up): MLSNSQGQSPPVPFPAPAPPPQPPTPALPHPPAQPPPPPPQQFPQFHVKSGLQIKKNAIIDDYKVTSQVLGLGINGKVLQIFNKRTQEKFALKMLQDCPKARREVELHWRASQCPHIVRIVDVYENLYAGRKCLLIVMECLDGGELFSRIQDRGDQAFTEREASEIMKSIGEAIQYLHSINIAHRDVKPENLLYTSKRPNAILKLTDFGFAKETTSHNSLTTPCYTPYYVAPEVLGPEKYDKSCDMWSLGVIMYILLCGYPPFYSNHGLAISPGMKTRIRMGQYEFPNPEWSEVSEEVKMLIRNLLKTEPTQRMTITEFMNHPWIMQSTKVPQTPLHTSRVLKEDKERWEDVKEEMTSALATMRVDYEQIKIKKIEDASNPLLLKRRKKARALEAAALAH

SMILES	inhibition [1] [%]	inhibition [2] [%]	inhibition [3] [%]	inhibition [4] [%]	inhibition [5] [%]	inhibition [6] [%]	inhibition [7] [%]	inhibition [8] [%]	inhibition [9] [%]	inhibition [10] [%]	inhibition [11] [%]	inhibition [12] [%]	inhibition [13] [%]	inhibition [14] [%]	inhibition [15] [%]	inhibition [16] [%]	inhibition [17] [%]	inhibition [18] [%]	inhibition [19] [%]	inhibition [20] [%]
CNC(=O)c1sc(-n2cnc3cc(OC)c(OC)cc32)cc1OCc1ccccc1C(F)(F)F	-0.49	3.02	0.51	0.67	-0.52	2.9	3.46	2.9	2.7	5.53	3	0.25	2.29	1.17	1.2	3.3	2.78	2.03	4.3	0.78
CCCNc1cccc(-n2ncc3c(N/N=C/c4ccncc4)ncnc32)c1	3.36	1.11	1.17	-2.8	-3.1	-4.03	-5.65	-4.06	0.34	-6.43	-8.41	6.83	2.98	-2.72	-2.37	-5.26	-4.82	2.01	10.3	3.4
NS(=O)(=O)c1cccc(N/C=C2\C(=O)Nc3ccccc32)c1	8.27	5.11	16.3	1.25	2.86	9.31	14.3	10.6	32.8	10.6	12.5	0.84	2.32	4.22	4.45	11.3	12.1	6.31	24.4	5.23
COc1ccc(Nc2ncc(-c3ccccc3)o2)cc1OC	4.71	0.93	8.26	-0.62	1.46	-0.04	50.5	-0.14	2.24	1.44	1.47	0.15	5.3	-0.12	-0.35	0.05	0.81	2.68	20.4	4.59
Cc1cc(O)cc(C)c1/C=C/c1cncc(C(=O)OC(C)(C)C)c1	3.26	2.39	5.41	0.08	1.35	2.4	3.47	0.86	2.31	1.5	1.3	4.19	6.15	1.72	1	1.97	2.47	2.3	2.93	2.5
CC(C)c1ccc(-c2cc(-c3c[nH]nc3-c3ccccn3)ccn2)cc1	-0.49	-0.8	1.63	0.73	1.62	-0.13	1.92	0.27	0.77	0.1	-0.6	0.39	-0.35	0.58	-0.11	0.63	6.51	1.23	1.49	-3.53
CC1=C(C(=O)Nc2ccc3[nH]ncc3c2)C(c2ccc(F)cc2)N=C(c2ccc(C(F)(F)F)nc2)N1 (stereo not given)	2.04	0.67	3.6	0.82	1.17	0.19	3.03	1.5	2.24	0.86	0.67	-2.05	4.18	1.36	0.33	1.46	3.59	1.66	4.38	1.04
O=C(O[C@H]1CN[C@H](C#Cc2cc3ncnc(Nc4ccc5c(ccn5Cc5cc(F)ccc5F)c4)c3s2)C1)N1CCOCC1	3.57	4.06	3.62	0.33	1.34	-1.01	-1.69	-0.02	6.4	-3.56	-3.4	1.07	-1.18	-0.3	-1.2	-1.09	-1.03	4.09	3.3	1.37
COc1c(C(N)=O)cc(-c2ccc(Cl)cc2)cc1-c1ccc(S(N)(=O)=O)cc1	6.07	4.78	8.49	-0.13	3.77	-0.02	1.33	5.72	10.5	1.52	0.56	-5.08	2.52	2.42	3.46	5.57	8.63	0.41	1.61	-0.24
